The target of test [1] is Estrogen-related receptor gamma (Homo sapiens) (UniProt P62508). Briefly: ATG_ERRg_TRANS: Attagene TRANS-FACTORIAL HepG2 Assay for human Estrogen-Related Receptor gamma (ERRg) (AID 2282977).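 Note: hits increase reporter signal over DMSO so potencies reflect activators.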 Conditions: HepG2 Attagene TRANS reporter, ERRg transactivation. The gist of the method: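 HepG2 cells transiently transfected with multiplexed GAL4-UAS reporter units driven by chimeric NR-Gal4 proteins; 24 h exposure. Reporter mRNA quantified by RT-PCR, fluorescent labelling, HpaI digestion and capillary electrophoresis; gain of signal vs DMSO.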
Sequence of Estrogen-related receptor gamma (Homo sapiens) (P62508 whole entry, looked up, the tested form may be a part): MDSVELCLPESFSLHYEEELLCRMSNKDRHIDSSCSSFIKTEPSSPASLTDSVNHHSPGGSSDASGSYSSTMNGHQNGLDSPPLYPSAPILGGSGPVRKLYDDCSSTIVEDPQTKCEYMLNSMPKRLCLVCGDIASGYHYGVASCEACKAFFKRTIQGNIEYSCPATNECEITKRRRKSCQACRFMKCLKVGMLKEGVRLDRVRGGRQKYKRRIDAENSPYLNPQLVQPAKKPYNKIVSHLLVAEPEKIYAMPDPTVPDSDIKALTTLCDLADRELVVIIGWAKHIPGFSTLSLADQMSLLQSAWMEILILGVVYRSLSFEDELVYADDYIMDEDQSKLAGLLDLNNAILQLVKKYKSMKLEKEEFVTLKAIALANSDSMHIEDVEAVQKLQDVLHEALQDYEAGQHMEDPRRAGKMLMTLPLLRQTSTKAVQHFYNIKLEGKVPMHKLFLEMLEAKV

Test [2] concerns the target Oxysterols receptor LXR-alpha (Homo sapiens) (UniProt Q13133). Briefly: ATG_LXRa_TRANS: Attagene TRANS-FACTORIAL HepG2 Assay for human Liver X Receptor alpha (LXRa) (AID 2282980). Particulars: HepG2 Attagene TRANS reporter, LXRa transactivation. The gist of the method:
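Read-out: reporter transcript levels by RT-PCR plus capillary electrophoresis, fluorescence intensity. Transiently transfected HepG2, exogenous NR-GAL4 chimera, GAL4-UAS reporters; 24 h compound exposure. Activity = increase over DMSO negative control.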

The target of test [3] is Oxysterols receptor LXR-beta (Homo sapiens) (UniProt P55055). Briefly: ATG_LXRb_TRANS: Attagene TRANS-FACTORIAL HepG2 Assay for human Liver X Receptor beta (LXRb) (AID 2282981). Conditions: HepG2 Attagene TRANS GAL4-LXRb reporter, mRNA. The gist of the method: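 In this TRANS format, exogenous chimeric NR-Gal4 protein activity, not endogenous factors, drives reporter expression in transfected human HepG2 cells. Exposure lasted 24 h; reporter mRNA was read by fluorescent capillary electrophoresis.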
Sequence of Oxysterols receptor LXR-beta (Homo sapiens) (P55055 whole entry, looked up, the tested form may be a part): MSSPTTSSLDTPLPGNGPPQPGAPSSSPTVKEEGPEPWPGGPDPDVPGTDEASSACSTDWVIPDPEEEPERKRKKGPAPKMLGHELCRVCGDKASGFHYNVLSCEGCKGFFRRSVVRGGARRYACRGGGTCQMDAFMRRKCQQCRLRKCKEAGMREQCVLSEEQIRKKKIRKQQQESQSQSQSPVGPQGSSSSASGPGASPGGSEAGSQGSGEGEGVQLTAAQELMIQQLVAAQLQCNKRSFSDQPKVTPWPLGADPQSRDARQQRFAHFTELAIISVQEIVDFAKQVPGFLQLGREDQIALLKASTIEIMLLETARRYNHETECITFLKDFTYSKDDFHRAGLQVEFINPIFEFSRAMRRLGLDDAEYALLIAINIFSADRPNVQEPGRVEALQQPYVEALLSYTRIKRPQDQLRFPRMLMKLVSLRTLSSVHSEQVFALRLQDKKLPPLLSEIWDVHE

The target of test [4] is Hepatocyte nuclear factor 4-alpha (Homo sapiens) (UniProt P41235). Briefly: ATG_HNF4a_TRANS: Attagene TRANS-FACTORIAL HepG2 Assay for human Hepatocyte Nuclear Factor 4 alpha (HNF4a) (AID 2282982). Conditions: HepG2 HNF4a transactivation reporter, mRNA readout. The gist of the method:
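Cells used were human HepG2, transiently carrying GAL4-UAS reporter units read out against exogenous NR-GAL4 chimeras. Reporter transcript levels after 24 h dosing were quantified by fluorescent RT-PCR and capillary electrophoresis.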

A short description of test [5]: ATG_M_06_TRANS: Attagene TRANS-FACTORIAL HepG2 Assay for M06 Transcription Factor (Internal Marker) (AID 2282983). Particulars: HepG2 Attagene TRANS M06 internal marker reporter. The gist of the method:
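After a 24 h chemical treatment of transfected HepG2, RNA underwent DNase I treatment, reverse transcription and reporter-specific PCR; labelled, HpaI-digested products were sized by capillary electrophoresis. Signal increase relative to DMSO defined activity.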

The target in test [6] is Transcriptional activator Myb (Homo sapiens) (UniProt P10242). Briefly: ATG_Myb_CIS: Attagene CIS-FACTORIAL HepG2 Assay for human Myeloblastosis (Myb) Proto-Oncogene Transcription Factor (AID 2282986; active = hit-call score of the fitted dose curve at least 0.9, where 1 is the maximum; inactive = score below 0.9). Conditions: HepG2 Attagene CIS-FACTORIAL Myb reporter transcription; actives raise or lower the signal. The gist of the method: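 Transiently transfected HepG2 cells carrying a multiplexed cis-promoter reporter set report endogenous Myb activity after 24 h compound exposure. Reporter mRNA is read by RT-PCR with capillary electrophoresis of fluorescent products, fitted bidirectionally against DMSO.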
Sequence of Transcriptional activator Myb (Homo sapiens) (P10242 whole entry, looked up): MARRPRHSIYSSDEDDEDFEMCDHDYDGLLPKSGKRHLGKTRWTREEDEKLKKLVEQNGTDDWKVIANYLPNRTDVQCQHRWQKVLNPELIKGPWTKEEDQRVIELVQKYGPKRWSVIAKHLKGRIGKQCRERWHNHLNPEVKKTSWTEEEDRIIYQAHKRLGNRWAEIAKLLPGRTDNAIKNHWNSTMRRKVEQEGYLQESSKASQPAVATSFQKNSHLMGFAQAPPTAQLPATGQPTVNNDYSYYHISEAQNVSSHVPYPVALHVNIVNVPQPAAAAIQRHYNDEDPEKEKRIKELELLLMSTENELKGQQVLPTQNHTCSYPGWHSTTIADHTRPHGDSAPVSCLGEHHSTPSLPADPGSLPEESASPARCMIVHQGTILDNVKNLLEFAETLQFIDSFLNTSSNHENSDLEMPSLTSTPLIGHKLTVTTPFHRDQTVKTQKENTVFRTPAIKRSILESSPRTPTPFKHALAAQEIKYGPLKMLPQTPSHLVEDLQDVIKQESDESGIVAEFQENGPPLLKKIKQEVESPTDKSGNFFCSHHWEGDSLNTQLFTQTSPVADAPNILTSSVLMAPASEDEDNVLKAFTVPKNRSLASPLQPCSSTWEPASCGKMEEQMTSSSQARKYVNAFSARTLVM

Test [7] in a line: ATG_M_32_TRANS: Attagene TRANS-FACTORIAL HepG2 Assay for M32 Transcription Factor (Internal Marker) (AID 2282984).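 Note: transcript level of a background control reporter unit measured by RT-PCR and capillary electrophoresis.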 Conditions: HepG2 Attagene TRANS M32 internal marker reporter. The gist of the method: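 Human hepatoma HepG2, transient MRTU transfection, 24 h treatment. RNA → RT-PCR → fluorescent primer extension → HpaI digest (2 h, 37 C) → CE. Positive-direction fit vs DMSO.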

Test [8] has as its target Nuclear receptor subfamily 4 group A member 2 (Homo sapiens) (UniProt P43354). Description: ATG_NURR1_TRANS: Attagene TRANS-FACTORIAL HepG2 Assay for human Nuclear Receptor Related Protein 1 (NURR1) (AID 2282985). Particulars: HepG2 Attagene TRANS reporter, mRNA readout. The gist of the method:
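After 24 h chemical dosing, total RNA from transiently transfected HepG2 cells was reverse-transcribed and reporter cDNA PCR-amplified, FAM-labelled and analysed by capillary electrophoresis. Activity fitted in positive direction, DMSO as negative control.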

For test [9], the target named is Glucocorticoid receptor (Homo sapiens) (UniProt P04150). Description: ATG_GR_TRANS: Attagene TRANS-FACTORIAL HepG2 Assay for human Glucocorticoid Receptor (GR) (AID 2282978).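 Note: activators score as hits since higher reporter transcript over DMSO is fitted.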 Particulars: HepG2 Attagene TRANS GR reporter, mRNA transcription. The gist of the method:
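HepG2 cells transiently transfected with GAL4-UAS reporter units and exogenous GR-Gal4 chimera, dosed 24 h. Reporter mRNA by RT-PCR, FAM labeling, HpaI digest and capillary electrophoresis; gain-of-signal fit versus DMSO.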

Test [10] deals with Bile acid receptor (Homo sapiens) (UniProt Q96RI1). Briefly: ATG_FXR_TRANS: Attagene TRANS-FACTORIAL HepG2 Assay for Farnesoid X Receptor (FXR) (AID 2282979).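 Note: hits raise reporter mRNA above DMSO so AC50 marks FXR activation.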 Particulars: HepG2 Attagene TRANS FXR-GAL4 reporter transcription. The gist of the method:
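Read-out: fluorescent reporter transcripts quantified by capillary electrophoresis after RT-PCR of total RNA. Source cells were HepG2 transiently carrying chimeric NR-GAL4 plus GAL4-UAS reporter units, dosed 24 h. Activity fitted upward relative to DMSO baseline.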

Results filed as inconclusive are left out. Active and inactive are the calls of the source. Rule for the calls, unless noted: active = hit-call score of the fitted dose curve at least 0.9, where 1 is the maximum; inconclusive = response in the unintended direction; inactive = score below 0.9. Peptide text beside a SMILES is read from it.

Sequence of Nuclear receptor subfamily 4 group A member 2 (Homo sapiens) (P43354 whole entry, looked up): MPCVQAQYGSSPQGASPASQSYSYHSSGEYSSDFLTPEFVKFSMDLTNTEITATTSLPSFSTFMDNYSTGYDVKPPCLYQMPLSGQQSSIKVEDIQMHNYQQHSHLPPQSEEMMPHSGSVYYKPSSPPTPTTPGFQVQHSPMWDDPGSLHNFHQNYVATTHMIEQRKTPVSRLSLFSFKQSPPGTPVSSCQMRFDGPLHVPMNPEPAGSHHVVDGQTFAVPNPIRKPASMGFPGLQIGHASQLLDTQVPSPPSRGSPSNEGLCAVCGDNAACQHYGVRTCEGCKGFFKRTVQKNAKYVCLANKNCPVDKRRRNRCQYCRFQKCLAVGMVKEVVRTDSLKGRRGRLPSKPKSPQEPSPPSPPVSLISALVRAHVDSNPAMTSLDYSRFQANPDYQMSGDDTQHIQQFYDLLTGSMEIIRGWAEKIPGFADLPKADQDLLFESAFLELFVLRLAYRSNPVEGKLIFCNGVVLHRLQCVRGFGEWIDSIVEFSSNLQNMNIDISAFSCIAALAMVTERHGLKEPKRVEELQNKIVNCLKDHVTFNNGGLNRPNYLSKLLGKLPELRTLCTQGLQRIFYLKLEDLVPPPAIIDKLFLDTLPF
Sequence of Bile acid receptor (Homo sapiens) (Q96RI1 whole entry, looked up, the tested form may be a part): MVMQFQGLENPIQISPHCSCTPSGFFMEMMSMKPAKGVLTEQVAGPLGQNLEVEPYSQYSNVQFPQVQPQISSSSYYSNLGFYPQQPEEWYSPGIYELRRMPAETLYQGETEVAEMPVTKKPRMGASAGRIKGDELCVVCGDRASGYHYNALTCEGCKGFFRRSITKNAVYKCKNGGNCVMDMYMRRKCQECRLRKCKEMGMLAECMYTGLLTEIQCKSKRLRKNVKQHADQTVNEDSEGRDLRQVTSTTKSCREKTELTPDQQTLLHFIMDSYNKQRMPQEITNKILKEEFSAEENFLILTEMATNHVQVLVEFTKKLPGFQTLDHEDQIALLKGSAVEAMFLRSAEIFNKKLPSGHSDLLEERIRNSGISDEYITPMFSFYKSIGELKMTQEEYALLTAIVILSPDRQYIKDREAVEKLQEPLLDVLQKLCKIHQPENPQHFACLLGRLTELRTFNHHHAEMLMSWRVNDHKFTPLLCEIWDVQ
Sequence of Oxysterols receptor LXR-alpha (Homo sapiens) (Q13133 whole entry, looked up, the tested form may be a part): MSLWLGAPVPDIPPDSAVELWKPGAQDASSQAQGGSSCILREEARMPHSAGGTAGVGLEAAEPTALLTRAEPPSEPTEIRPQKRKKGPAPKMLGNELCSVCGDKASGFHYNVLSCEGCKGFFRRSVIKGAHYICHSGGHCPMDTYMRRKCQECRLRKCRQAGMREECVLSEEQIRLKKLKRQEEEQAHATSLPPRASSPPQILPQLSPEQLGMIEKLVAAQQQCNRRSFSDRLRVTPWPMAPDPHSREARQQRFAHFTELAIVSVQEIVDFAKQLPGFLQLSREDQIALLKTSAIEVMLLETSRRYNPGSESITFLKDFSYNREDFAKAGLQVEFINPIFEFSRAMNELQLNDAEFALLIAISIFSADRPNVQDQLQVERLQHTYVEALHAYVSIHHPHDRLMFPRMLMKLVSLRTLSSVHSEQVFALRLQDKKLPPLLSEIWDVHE
Sequence of Glucocorticoid receptor (Homo sapiens) (P04150 whole entry, looked up, the tested form may be a part): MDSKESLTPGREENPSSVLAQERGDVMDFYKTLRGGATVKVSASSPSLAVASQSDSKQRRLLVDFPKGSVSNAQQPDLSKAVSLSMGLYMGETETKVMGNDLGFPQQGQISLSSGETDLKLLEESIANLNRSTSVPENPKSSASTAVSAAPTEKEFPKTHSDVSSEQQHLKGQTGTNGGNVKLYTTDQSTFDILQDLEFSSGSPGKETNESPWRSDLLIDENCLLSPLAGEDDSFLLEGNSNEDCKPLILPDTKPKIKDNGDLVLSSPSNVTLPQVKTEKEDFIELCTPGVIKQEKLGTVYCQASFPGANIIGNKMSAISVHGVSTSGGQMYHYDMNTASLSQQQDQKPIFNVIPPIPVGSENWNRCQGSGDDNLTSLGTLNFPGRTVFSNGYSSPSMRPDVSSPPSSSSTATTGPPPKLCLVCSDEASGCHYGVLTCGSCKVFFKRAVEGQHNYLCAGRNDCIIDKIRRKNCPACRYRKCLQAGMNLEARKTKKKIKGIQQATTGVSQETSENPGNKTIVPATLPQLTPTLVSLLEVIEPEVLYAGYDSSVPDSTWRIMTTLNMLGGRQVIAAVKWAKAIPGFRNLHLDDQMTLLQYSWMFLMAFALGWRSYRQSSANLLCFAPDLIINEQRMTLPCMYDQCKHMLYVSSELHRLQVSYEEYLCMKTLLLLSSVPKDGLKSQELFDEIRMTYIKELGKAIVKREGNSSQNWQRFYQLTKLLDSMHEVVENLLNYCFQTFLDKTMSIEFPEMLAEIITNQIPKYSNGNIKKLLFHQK
Sequence of Hepatocyte nuclear factor 4-alpha (Homo sapiens) (P41235 whole entry, looked up, the tested form may be a part): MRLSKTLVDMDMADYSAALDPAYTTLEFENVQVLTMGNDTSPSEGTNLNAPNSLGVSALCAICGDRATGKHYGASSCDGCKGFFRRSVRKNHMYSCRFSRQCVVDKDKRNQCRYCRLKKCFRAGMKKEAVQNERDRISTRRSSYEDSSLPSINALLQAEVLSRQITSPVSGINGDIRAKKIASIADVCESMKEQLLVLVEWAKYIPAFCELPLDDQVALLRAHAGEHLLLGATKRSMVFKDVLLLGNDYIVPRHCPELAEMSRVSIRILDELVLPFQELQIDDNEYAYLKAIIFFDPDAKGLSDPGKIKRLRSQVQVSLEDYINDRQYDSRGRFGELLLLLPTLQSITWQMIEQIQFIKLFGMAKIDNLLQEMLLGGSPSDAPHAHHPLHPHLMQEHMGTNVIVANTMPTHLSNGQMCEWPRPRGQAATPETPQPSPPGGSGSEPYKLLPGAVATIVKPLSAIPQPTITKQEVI

Take `Nc1ccc(O)c([N+](=O)[O-])c1`: the result in [1], in [2], in test [3], in [4], in [5] and in test [6] was inactive.

Take `COC(=O)c1ccc(C(=O)OC)c(C(=O)OC)c1`: the call in test [1], in test [2], in test [3], in test [4], in test [5] and in test [7] was inactive. Also, the call in test [8] and in test [6] was inactive.

For orientation: AC50 means the concentration giving half of the maximal activity seen. Turning to `CCCCCCCCCCCCc1ccc(O)cc1`, the call in [9], in test [10], in test [2], in test [5], in test [7] and in test [8] was inactive. Besides, in test [6], the call was inactive. In [3], the concentration at half-maximal activity (AC50) was 15.1 µM (active).

`CC(C)(C)C1CCC(=O)CC1`: the compound was called inactive in test [9], in test [10], in test [2], in test [3], in test [7] and in test [6].

For `CCCCC(CC)COS(=O)(=O)O` (centres undefined), the outcome in test [1], in test [10], in test [4], in [5], in [7] and in [6] was inactive.

Consider `CC(C)(C)NC(=O)[C@H]1CC[C@H]2[C@@H]3CC[C@H]4NC(=O)C=C[C@]4(C)[C@H]3CC[C@]12C`, for which the outcome in test [9], in [10], in test [2], in [3], in test [5] and in test [7] was inactive. Moreover, in test [6], the call was inactive.

For the compound `CCCCCCCC(=O)OCC(COC(=O)CCCCCCC)OC(=O)CCCCCCC`, the result in [9], in [10], in test [2], in [3], in [5] and in test [8] was inactive. The outcome in test [6] was inactive.

For `CCCCCOC(=O)CCCCC`, the compound was classed as inactive in [1], in [2] and in test [6].

On to `C=C(C)C(=O)OCC(O)COc1ccc(C(C)(C)c2ccc(OCC(O)COC(=O)C(=C)C)cc2)cc1` (centres undefined), for which the compound was classed as inactive in test [1] and in test [7]. For the same compound, the AC50 was 27.4 µM (active) in [8] and 158 µM (active) in [6].

Turning to `CC(C)(CO)COC(=O)C(C)(C)CO`, the call in test [9], in test [2], in test [3], in [4], in test [7] and in [6] was inactive.

With `C=C1C[C@H]2[C@@H]3C=C(C)C4=CC(=O)CC[C@]4(C)[C@H]3CC[C@]2(C)[C@@]1(OC(C)=O)C(C)=O`, the half-maximal activity concentration (AC50) in test [9] was 0.0106 µM (active); in test [2] it was 16.6 µM (active). For the same compound, the outcome in test [3], in test [5], in [7], in [8] and in test [6] was inactive.

As for `CC12CCC(CC1)C(C)(C)O2`, the result in test [9], in [10], in [4], in test [5], in [8] and in test [6] was inactive.

On to `CCC(C)C(=O)OC` (centres undefined), for which the compound was called inactive in [9], in test [10], in test [4], in test [5], in test [7] and in test [6].

Take `CC(=O)C(C)C`: the result in test [9], in test [2], in test [3], in [4], in test [7] and in [6] was inactive.

`CCNc1nc(NC(C)(C)C)nc(OC)n1`: the compound was called inactive in test [9], in test [10], in [3] and in [6].

For `C=CC(=O)O[C@H]1C[C@@H]2CC[C@@]1(C)C2(C)C`, the result in test [9], in test [2], in test [3], in test [4], in test [5] and in test [8] was inactive. Besides, the result in test [6] was inactive.

Regarding `C=C[C@@]1(C)CC(=O)[C@]2(O)[C@@]3(C)[C@@H](O)CCC(C)(C)[C@@H]3[C@H](O)[C@H](OC(C)=O)[C@@]2(C)O1`, the results for the half-maximal activity concentration (AC50) in test [9] and in test [3] were 42.5 µM (active) and 0.973 µM (active), respectively. Besides, the compound was called inactive in [2], in test [4], in test [5], in [7], in test [8] and in test [6].

As for `CC/C=C\C/C=C\C/C=C\CCCCCCCC(=O)OC`, the result in [9], in [10], in [4], in test [7], in test [8] and in [6] was inactive.

For `CCCCCCCCCC(C)=O`, the compound was called inactive in [9], in [2], in test [3], in test [7], in [8] and in [6].

As for `CCOC(=O)[C@H](O)[C@@H](O)C(=O)OCC`, the compound was called inactive in [9], in test [2], in [3], in test [4], in test [7] and in [8]. The compound was classed as inactive in [6].

`CC=CC(=O)OCC(C)C`: the call in test [9], in test [10], in test [4], in [5] and in test [6] was inactive.

Take `Nc1ccc(C(=O)OCCCOC(=O)c2ccc(N)cc2)cc1`: the call in test [9], in [10], in test [4], in test [7] and in test [6] was inactive.

As to `COc1ccc(-c2coc3cc(O)cc(O)c3c2=O)cc1`, the outcome in test [9], in [2], in test [3], in [5], in test [7] and in test [6] was inactive.

As to `Nc1nc(N)nc(-c2ccccc2)n1`, the compound was classed as inactive in [9], in test [2], in test [3], in test [5], in test [7] and in test [8]. Besides, in [6], the compound was called inactive.

For the compound `CCCCC(C=O)CC` (centres undefined), the outcome in [9], in [10], in test [4], in test [7], in [8] and in test [6] was inactive.

As for `[Cl][Eu]([Cl])[Cl]`, the outcome in [9], in test [10], in [5] and in [6] was inactive.

Consider `CCCCCCCCCCCC(=O)OCC`, for which the compound was classed as inactive in [9], in [2], in [3], in [7], in [8] and in test [6].

As to `COC(=O)[C@H](Cc1ccccc1)NC(=O)[C@@H](N)CC(=O)O` (H-Asp-Phe-OMe), the result in test [9], in [2], in test [3], in test [5], in [7] and in test [6] was inactive.

The values above are taken from PubChem BioAssay (EPA / NIEHS).
